7 molecules from PubChem BioAssay (NCATS) can be followed below.

Results filed as inconclusive are left out. More than one record can exist for a structure, and the calls need not agree. Calls of active or inactive are those of the source. Unless noted, the call rests on the fitted dose curve; in most records, active means well fitted curve in the direction sought with a large enough effect; inconclusive means small, poorly fitted or top-dose-only effect, or another doubt; inactive means no such curve, though single readings can be large; an effect the other way counts as inactive or inconclusive.

Test [1] addresses Thioredoxin reductase 1, cytoplasmic (Rattus norvegicus) (UniProt O89049). As to the kind of experiment: qHTS Assay for Substrates of Mammalian Selenoprotein Thioredoxin Reductase 1 (TrxR1) (AID 488772).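 Further: series mostly up to about 57 µM; 0% is about no effect; a drop in NADPH fluorescence below the no-compound background marks a TrxR1 substrate.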 The gist of the method:
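In this dual-purpose format, potential substrates are identified from the first fluorescence read after selenite addition, not from the 8-minute delta. Rat enzyme is preincubated with NADPH and then with compound at ~22 deg C.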
For orientation: Quantitative high-throughput screening tests each substance at several concentrations.

The target is the same in test [2]. In words: qHTS Assay for Inhibitors of Mammalian Selenoprotein Thioredoxin Reductase 1 (TrxR1) (AID 488773).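 Further: drop in NADPH fluorescence over an 8 min run after selenite addition; series mostly up to about 57 µM; on the % scale 0 is the no-effect control and ±100 the full control effect; nearly all actives have a fitted effect of over 40% in size.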 The conditions noted are these: Potency: inhibition. In outline: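 Inhibition is scored from the loss of NADPH fluorescence between first and last reads of an 8-min kinetic run. Selenite (400 uM) was the substrate, added after 15 min compound preincubation at room temperature.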

The target in test [3] is Flap endonuclease 1 (Homo sapiens) (UniProt P39748). As to the kind of experiment: qHTS Validation Assay for the Inhibitors of Human Flap endonuclease 1 (FEN1) (AID 488816). Further: on the % scale 0 is the no-effect control and ±100 the full control effect. The gist of the method:
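qHTS format: compounds and 10 nM FEN1 incubated 15 min at room temperature before adding 50 nM substrate. Cleavage followed by reads at 0 and 15 min; normalized data fitted to a four-parameter Hill curve.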

In test [4] the target is M-phase phosphoprotein 8 (Homo sapiens) (UniProt Q99549). In words: qHTS Validation Assay for Inhibitors for MPP8 Chromodomain Interactions with Methylated Histone Tails (AID 488949). Further: nearly all actives have a fitted effect of over 55% in size. Further: potency means the concentration at half of the fitted maximal effect. The gist of the method:
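50 nM MPP8 + 50 nM b-H3K9me3 peptide, PBS pH 7.4/0.01% Tween-20, 30 min RT; + cpd 30 min RT; + AlphaScreen donor/Ni-chelate acceptor beads 10 ug/mL final, 30 min dark; luminescence read.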

The target of test [5] is Chromobox protein homolog 1 (Homo sapiens) (UniProt P83916). As to the kind of experiment: qHTS Validation Assay for Inhibitors of HP1-beta Chromodomain Interactions with Methylated Histone Tails (AID 488953). Further: nearly all actives have a fitted effect of over 50% in size. Further: potency means the concentration at half of the fitted maximal effect. In outline:
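Compounds pinned into a preassembled complex of HP1-beta and trimethyl-K9 histone H3(1-18) biotin peptide (50 nM each; PBS pH 7.4, 0.01% Tween-20). After 30 min, bead-based AlphaScreen detection followed.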

The nature of test [6]: Validation screen for small molecules that induce genotoxicity in human embryonic kidney (HEK293T) cells expressing luciferase-tagged ELG1 (AID 493106). Further: 0% is about no effect. The gist of the method:
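In this validation screen, increased ELG1-luciferase signal flags compounds causing genetic stress. HEK293T reporter cells are treated 16 hr (37 °C, 5% CO2), developed with ONE-Glo for 30 min at room temperature, and imaged on a CCD-based reader.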

For test [7], the target named is ATPase family AAA domain-containing protein 5 (Homo sapiens) (UniProt Q96QE3). As to the kind of experiment: Validation screen for small molecules that inhibit ELG1-dependent DNA repair in human embryonic kidney (HEK293T) cells expressing luciferase-tagged ELG1 (AID 493107). Further: nearly all actives have a fitted effect of over 70% in size. Further: potency means the concentration at half of the fitted maximal effect. In outline:
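Compounds reducing 5-fluorouridine-driven ELG1-luciferase signal in HEK293T cells were scored; exposure lasted 16 hr at 37 °C with luminescence detected via ONE-Glo.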

Test [8] can be described thus: qHTS for Inhibitors of Cell Surface uPA Generation: Validation Assay (AID 493164).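 Further: RAW 264.7 macrophage cells exposed to compound for 18 h; 0% is about no effect.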 In outline:
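Compounds are titrated over seven points (2.45 nM–38.3 uM final) onto pre-plated RAW 264.7 cells and incubated for 18 h. Retained intracellular ATP, measured with ATP-Lite, indicates blocked lethal factor entry.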

Test [9] concerns the target Methanococcus maripaludis chaperonin (MmCpn) (UniProt Q6LX38). In words: High-Throughput Screening for Modulators of Cytosolic Chaperonin Activity: MmCpn Primary Screen (AID 488978).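 Further: 50 nM MmCpn enzyme hydrolysing 30 µM ATP at 37 °C; 0% is about no effect.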 In outline: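 Steps: chaperonin 50 nM final; add compound, 5 min RT; start with ATP, 30 uM final; hold 10 min at 37C; add ADP Transcreener HTRF reagent, 5 min; read ex 320, em 590 and 665 nm.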

The target in test [10] is Thyrotropin receptor (Homo sapiens) (UniProt P16473). As to the kind of experiment: qHTS Assay for Antagonists of the Thyroid Stimulating Hormone Receptor (AID 488980). Further: series mostly up to about 58 µM; 0% is about no effect. The gist of the method: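 Readout is cAMP by HTRF competition between cellular cAMP and cAMP-d2 for a cryptate-labelled antibody. Antagonism was assessed in TSHR-transfected HEK293 cells stimulated with 4 nM TSH (EC80, final) in the presence of RO 20-1724.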
Sequence of Thyrotropin receptor (Homo sapiens) (P16473 whole entry, looked up): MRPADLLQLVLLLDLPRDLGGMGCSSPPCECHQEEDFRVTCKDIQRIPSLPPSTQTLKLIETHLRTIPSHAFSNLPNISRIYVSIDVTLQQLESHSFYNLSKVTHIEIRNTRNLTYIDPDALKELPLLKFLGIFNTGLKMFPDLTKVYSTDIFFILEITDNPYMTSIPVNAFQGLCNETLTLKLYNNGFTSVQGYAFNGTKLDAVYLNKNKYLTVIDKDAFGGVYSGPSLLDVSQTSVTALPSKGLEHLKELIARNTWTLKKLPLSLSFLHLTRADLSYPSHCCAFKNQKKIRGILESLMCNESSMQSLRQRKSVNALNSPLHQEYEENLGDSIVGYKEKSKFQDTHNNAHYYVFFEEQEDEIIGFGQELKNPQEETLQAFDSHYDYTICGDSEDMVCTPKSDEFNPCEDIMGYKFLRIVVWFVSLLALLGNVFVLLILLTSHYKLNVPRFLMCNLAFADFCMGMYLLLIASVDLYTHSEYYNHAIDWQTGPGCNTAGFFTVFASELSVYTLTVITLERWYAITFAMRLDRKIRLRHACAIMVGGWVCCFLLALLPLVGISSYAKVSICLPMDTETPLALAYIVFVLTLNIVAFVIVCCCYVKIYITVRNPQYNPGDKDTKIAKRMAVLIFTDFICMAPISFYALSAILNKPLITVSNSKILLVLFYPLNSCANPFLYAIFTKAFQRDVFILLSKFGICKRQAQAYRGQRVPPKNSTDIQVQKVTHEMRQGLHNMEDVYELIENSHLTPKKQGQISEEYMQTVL

The target of test [11] is D(1A) dopamine receptor (Homo sapiens) (UniProt P21728). As to the kind of experiment: HTS Assay for Allosteric Agonists of the Human D1 Dopamine Receptor: Primary Screen for Agonists (AID 488981). Further: 0% is about no effect. In outline: (§1)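 Calcium flux in an inducible, force-coupled HEK293 Trex D1 line (overnight at 30 C): agonist mode is the 180 s kinetic read after compound; potentiator mode is the following 180 s read after dopamine at EC20.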
Sequence of D(1A) dopamine receptor (Homo sapiens) (P21728 whole entry, looked up): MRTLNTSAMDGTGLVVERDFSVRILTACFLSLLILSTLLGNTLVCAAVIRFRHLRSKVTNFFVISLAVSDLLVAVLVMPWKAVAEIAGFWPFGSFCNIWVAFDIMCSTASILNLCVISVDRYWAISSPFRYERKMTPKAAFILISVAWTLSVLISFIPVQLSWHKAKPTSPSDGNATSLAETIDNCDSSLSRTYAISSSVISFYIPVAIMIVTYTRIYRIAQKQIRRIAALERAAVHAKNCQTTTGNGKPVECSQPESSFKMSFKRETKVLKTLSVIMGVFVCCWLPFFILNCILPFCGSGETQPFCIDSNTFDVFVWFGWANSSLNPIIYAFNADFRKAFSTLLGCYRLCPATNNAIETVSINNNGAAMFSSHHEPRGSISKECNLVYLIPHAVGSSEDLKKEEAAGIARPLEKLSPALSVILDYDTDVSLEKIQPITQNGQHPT

Test [12] has the same target. As to the kind of experiment: HTS Assay for Allosteric Agonists of the Human D1 Dopamine Receptor: Primary Screen for Potentiators (AID 488982). Further: 0% is about no effect. The gist of the method:
as §1

Test [13] shares this target. In words: HTS Assay for Allosteric Agonists of the Human D1 Dopamine Receptor: Primary Screen for Antagonists (AID 488983).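 Further: calcium flux response to an EC80 dopamine challenge measured with no-wash dye; nearly all actives have a fitted effect of over 65% in size.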 Further: potency means the concentration at half of the fitted maximal effect. The gist of the method: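 In this primary screen, compounds are applied to calcium-dye-loaded HEK293 T-REx cells with force-coupled D1 expression induced overnight at 30 C. An EC80 of dopamine follows the 180 s compound phase, and calcium is monitored for a further 180 s.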

Test [14] deals with Thyrotropin-releasing hormone receptor (Homo sapiens) (UniProt P34981). In words: qHTS for Small Molecule Agonists and Allosteric Enhancers of Human TRH Receptor: Validation Screen for Agonists (AID 493127;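 active means calcium activation more than 3 SD above the typical response in the agonist read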;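 further: intracellular calcium rise by fluo-8 fluorescence before TRH EC20 addition; 0% is about no effect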). The conditions noted are these: TRH receptor agonist cell assay; at 2 µM; stronger effect = higher value. The gist of the method: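 Kinetic fluorescence assay of agonist-induced calcium release: overnight-plated TRHR cells, room-temperature fluo-8 loading, baseline then compound addition with per-second reads.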

The nature of test [15]: Nrf2 qHTS screen for inhibitors: Validation (AID 493153; active means well fitted inhibition curve with a large enough effect in the main read-out, with a control signal flat, not every such curve was filed as active). The conditions noted are these: Potency: luciferase luminescence; viability change: measured here: cytotoxicity max response. In outline:
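In this counterscreened reporter format, each well gives two signals: CellTiter-Fluor fluorescence for cytotoxicity and ARE-luciferase luminescence for Nrf2 function. A549 ARE_Fluc cells in 5% FBS OPTI-MEM were exposed to compound titrations for 18-24 h.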

Test [16] can be described thus: Validation screen for small molecules that induce DNA re-replication in SW480 colon adenocarcinoma cells (AID 504364). Further: 0% is about no effect. In outline: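 Hoechst-stained SW480 nuclei, imaged at 405 nm excitation after 48 hr compound exposure, were counted for elevated DNA content as the re-replication signal.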
Test [17] has as its target Transient receptor potential cation channel subfamily V member 1 (Homo sapiens) (UniProt Q8NER1). As to the kind of experiment: HTS Assay for Compounds that Act as Enhancers of the Vanilloid Receptor 1 (AID 488979). Further: 0% is about no effect. The gist of the method:
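Calcium influx kinetics via Fluo-8 (480/520 nm) in TRPV1-expressing cells, 2000/well cultured overnight at 35.5C. Compound-alone read 3 min (agonist phase), followed by EC20 capsaicin challenge for 2 min (enhancer phase).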

The target in test [18] is Galactokinase (Homo sapiens) (UniProt P51570). As to the kind of experiment: qHTS Validation Assay for Inhibitors of Human Galactokinase (GALK) (AID 493189). Further: 0% is about no effect. In outline:
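5 nM GALK / 100 uM galactose / 35 uM ATP, 20 mM HEPES pH8.0, 5 mM MgCl2, 60 mM NaCl, 1 mM DTT, 0.01% BSA (final). RT 1 h; Kinase-Glo Plus luminescence.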

Sequence of Chromobox protein homolog 1 (Homo sapiens) (P83916 whole entry, looked up): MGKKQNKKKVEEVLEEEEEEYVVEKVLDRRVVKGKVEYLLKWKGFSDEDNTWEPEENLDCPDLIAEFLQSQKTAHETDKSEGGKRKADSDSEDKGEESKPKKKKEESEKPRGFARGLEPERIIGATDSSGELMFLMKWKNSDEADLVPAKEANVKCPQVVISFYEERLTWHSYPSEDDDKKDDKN
Sequence of Thioredoxin reductase 1, cytoplasmic (Rattus norvegicus) (O89049 whole entry, looked up): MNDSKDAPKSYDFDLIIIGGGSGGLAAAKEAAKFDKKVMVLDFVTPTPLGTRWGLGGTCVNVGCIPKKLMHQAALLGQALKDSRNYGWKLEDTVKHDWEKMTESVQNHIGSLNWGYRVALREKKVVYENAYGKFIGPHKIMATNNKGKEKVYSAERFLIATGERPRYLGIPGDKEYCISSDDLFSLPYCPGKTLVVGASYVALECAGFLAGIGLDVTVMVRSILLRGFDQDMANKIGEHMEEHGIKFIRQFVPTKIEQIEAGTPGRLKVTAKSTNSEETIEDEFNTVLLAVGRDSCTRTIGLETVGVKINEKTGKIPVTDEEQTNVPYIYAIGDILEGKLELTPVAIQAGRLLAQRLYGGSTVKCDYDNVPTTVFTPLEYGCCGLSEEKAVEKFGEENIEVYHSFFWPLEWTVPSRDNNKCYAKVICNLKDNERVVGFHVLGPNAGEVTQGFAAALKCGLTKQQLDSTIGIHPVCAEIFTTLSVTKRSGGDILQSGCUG
Sequence of Transient receptor potential cation channel subfamily V member 1 (Homo sapiens) (Q8NER1 whole entry, looked up): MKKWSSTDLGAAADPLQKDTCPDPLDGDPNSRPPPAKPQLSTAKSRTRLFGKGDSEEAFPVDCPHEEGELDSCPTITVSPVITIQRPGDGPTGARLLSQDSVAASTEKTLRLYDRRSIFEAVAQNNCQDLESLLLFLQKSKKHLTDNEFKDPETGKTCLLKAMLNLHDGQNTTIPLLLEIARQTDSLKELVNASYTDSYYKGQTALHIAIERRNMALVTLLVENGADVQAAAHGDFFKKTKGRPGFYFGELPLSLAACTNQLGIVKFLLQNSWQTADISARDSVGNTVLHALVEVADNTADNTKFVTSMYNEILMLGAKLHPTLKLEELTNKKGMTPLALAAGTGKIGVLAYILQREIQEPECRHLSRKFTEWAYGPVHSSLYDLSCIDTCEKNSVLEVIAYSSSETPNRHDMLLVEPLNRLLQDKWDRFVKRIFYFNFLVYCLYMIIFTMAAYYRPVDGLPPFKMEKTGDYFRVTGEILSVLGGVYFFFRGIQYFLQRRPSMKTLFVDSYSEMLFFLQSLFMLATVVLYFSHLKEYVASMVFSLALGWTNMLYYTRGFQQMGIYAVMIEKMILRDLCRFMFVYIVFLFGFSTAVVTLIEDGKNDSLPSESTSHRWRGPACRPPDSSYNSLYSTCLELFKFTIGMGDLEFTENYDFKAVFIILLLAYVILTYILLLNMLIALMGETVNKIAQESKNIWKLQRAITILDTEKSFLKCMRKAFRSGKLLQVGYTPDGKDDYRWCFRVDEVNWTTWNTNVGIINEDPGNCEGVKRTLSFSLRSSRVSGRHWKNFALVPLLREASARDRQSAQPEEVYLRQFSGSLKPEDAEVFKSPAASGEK
Sequence of ATPase family AAA domain-containing protein 5 (Homo sapiens) (Q96QE3 whole entry, looked up, the tested form may be a part): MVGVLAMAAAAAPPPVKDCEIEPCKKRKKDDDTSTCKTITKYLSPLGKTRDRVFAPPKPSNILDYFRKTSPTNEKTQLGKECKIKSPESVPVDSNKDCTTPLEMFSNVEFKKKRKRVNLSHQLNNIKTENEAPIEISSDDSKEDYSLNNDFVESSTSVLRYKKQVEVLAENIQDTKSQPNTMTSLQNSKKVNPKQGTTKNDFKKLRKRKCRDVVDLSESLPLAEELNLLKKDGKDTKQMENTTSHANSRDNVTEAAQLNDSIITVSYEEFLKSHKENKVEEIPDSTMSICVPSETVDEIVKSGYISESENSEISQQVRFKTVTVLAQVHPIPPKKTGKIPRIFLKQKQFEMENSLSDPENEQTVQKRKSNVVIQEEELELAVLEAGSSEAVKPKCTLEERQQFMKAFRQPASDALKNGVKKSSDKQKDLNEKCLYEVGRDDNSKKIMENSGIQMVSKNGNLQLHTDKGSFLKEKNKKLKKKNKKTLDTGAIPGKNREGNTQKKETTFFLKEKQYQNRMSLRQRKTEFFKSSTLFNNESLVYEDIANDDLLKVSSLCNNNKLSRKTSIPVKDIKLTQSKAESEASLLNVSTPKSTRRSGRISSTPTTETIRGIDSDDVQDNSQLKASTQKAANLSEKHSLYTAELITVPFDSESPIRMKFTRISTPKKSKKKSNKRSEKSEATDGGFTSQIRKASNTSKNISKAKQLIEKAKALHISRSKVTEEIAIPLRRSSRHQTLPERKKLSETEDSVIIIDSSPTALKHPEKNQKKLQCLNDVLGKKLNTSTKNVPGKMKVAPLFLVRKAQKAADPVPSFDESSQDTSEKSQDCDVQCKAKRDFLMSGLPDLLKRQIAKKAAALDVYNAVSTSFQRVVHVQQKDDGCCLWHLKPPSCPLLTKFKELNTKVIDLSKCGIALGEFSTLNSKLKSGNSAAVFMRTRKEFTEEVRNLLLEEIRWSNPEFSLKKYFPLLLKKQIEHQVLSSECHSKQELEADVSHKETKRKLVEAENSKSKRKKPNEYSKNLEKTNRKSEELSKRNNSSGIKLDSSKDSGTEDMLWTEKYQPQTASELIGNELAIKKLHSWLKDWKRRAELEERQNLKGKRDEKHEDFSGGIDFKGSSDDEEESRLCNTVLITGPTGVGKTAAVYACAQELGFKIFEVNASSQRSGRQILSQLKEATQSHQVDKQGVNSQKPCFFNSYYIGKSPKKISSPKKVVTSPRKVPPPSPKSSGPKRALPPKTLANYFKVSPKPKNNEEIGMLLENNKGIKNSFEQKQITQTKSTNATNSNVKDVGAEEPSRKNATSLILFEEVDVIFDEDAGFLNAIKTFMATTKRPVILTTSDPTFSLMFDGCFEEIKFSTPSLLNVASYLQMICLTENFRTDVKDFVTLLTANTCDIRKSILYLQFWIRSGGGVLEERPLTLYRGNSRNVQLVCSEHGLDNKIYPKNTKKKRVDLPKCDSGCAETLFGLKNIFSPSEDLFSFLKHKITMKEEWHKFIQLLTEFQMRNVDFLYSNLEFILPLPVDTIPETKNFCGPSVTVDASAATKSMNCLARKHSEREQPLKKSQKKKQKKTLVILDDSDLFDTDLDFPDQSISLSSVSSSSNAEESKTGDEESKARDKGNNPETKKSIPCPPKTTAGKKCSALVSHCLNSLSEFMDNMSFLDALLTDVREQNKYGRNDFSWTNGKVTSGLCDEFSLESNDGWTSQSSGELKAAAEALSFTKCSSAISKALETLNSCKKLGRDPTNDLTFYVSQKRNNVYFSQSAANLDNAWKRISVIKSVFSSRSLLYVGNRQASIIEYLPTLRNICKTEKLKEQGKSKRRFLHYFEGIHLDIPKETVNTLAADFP
Sequence of Galactokinase (Homo sapiens) (P51570 whole entry, looked up): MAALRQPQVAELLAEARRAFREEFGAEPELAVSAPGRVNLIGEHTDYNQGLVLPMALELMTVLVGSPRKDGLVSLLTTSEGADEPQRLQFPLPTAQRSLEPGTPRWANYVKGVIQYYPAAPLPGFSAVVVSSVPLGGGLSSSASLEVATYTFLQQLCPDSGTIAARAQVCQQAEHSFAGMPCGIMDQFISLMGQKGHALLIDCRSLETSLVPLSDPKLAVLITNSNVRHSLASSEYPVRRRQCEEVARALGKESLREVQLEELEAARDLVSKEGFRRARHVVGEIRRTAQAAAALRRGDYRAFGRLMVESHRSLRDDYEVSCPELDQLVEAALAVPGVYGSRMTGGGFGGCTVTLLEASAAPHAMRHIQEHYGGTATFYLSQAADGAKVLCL

As to `COc1ccc2c(c1)CCC1C2CC[C@@]2(C)C1CC[C@@H]2NCCCCCCN1C(=O)CCC1=O` (stereo partly drawn), the Potency result in [1], in [2], in test [3], in [4], in test [5] and in test [6] was “inactive” each time. In addition, in [7], the Potency was 25.9 µM (active). Also, the molecule was classed as inactive in test [8].
As for `CC(C)Cc1ccc([C@H](C)C(=O)O)cc1`, the Potency result in [1], in test [2], in test [4], in test [5], in [11] and in [12] was “inactive” each time. The Potency entry in test [13], in [6], in test [7], in test [15] and in test [16] was “inactive” throughout. The molecule was classed as inactive in [9] and in [10]. For the same molecule, in [14], the activation was 0.688% (inactive). The viability change in test [15] was 6.18%.
`COc1cccc(C(=O)NCCN2CCN(c3ccc(Cl)cc3)CC2)c1`: the Potency entry in [1], in [2], in test [3], in test [4], in [5] and in [11] was “inactive” in each case. The Potency result in test [13], in [6], in test [15], in test [18] and in test [16] was “inactive” each time. Besides, the result in test [17] and in [10] was inactive. Further, the activation in test [14] is 0.562% (inactive). Moreover, the viability change in test [15] is -10%.
As for `O=P(O)(O)C(Cl)(Cl)P(=O)(O)O`, the Potency result in test [1], in [2], in test [3], in test [11], in [12] and in [13] was “inactive” throughout. For the same molecule, the Potency result in test [6], in test [7] and in [15] was “inactive” each time. Also, the result in test [9] and in test [8] was inactive. Moreover, the viability change in [15] stood at 4.97%.
`COc1cc2nc(N3CCN(C(=O)OCc4ccccc4)C(C(=O)NC(C)(C)C)C3)nc(N)c2cc1OC` (stereo not drawn): the Potency entry in test [1], in test [2], in [4], in test [5], in test [11] and in [13] was “inactive” each time. For the same molecule, the Potency result in [6] and in test [18] was “inactive” in each case. The outcome in test [17], in test [10] and in test [8] was inactive. Also, the activation in test [14] was -3.06% (inactive).
For the molecule `CN1CCc2ccccc2Cc2[nH]c3ccccc3c2CC1`, the Potency entry in test [1], in [3], in [11], in [6], in test [15] and in test [18] was “inactive” throughout. The Potency result in [16] is “inactive”. Further, the Potency in test [4] is 50.1 µM (active) and inactive; in test [13], 0.355 µM (active). For the same molecule, the result in [17], in test [10] and in test [8] was inactive. In addition, in test [14], the activation is 0.5% (inactive). Further, in [15], the viability change is -10.2%.
Consider `CN=c1nc(-c2ccccc2)n(-c2ccccc2)s1`, for which the Potency result in test [1], in test [3], in [11], in test [12] and in test [16] was “inactive” each time. Moreover, the results for the Potency in test [4], in test [5] and in test [13] were 4.47 µM (active), 12.6 µM (active) and 11.2 µM (active), respectively. For the same molecule, the outcome in test [17], in [10] and in [8] was inactive. Moreover, the activation in [14] is 13% (inactive).
